Literature values, collected in PubChem BioAssay AID977611.
Hit rate of the full screen: of about 3,900 compounds, about 3,900 (100%) were called active. No cut-off is given here; in the data, nearly all actives have Kd up to about 4200 µM. The set was probably picked from earlier hits. The list shows a part of the results. Starred links: 1 amine or outer side, 2 acyl side, 3 side chain; linkers in the order of their positions; H or OH if unused. *1 amine or outer side, *2 acyl side, *3 side chain or, on linkers, in order; H or OH if unused. Where a SMILES comes first, the peptide text is derived from it. Non-standard residues stand in square brackets, D forms with d. Square brackets hold non-standard residues; d marks the D form. Residues, ends and D or L forms follow the SMILES beside them. Peptide text beside a SMILES is read from it. [ ]: non-standard residue; d: D form. ξ: configuration not given here. X1 = O=C([C@H](Cc1ccc(O[P+](O)(O)O)cc1)N[*:1])[*:2]; Thr(P(OH)3+) = C[C@@H](O[P+](O)(O)O)[C@H](N)C(=O)O; Orn(CH(NH2)2) = NC(N)NCCC[C@H](N)C(=O)O; ξE = NC(CCC(=O)O)C(=O)O

Experiment: PubChem AID 977611
Details: PDB protein-ligand complexes, literature Kd

For H-HPVAEADYFEY-OH, the Kd (protein: HLA class I histocompatibility antigen, B-35 alpha chain, PDB entry 4prn) is given as 2.2 µM (active) and the Kd (protein: MHC class I antigen HLA-B 35:08, PDB entry 4prb) is given as 132 µM (active).
In the case of CC[C@H](C)[C@H](NC(=O)[C@H](Cc1ccc(O)cc1)NC(=O)[C@@H](N)C(C)C)C(=O)N[C@@H](Cc1cnc[nH]1)C(=O)N1CCC[C@H]1C(=O)N[C@@H](Cc1ccccc1)C(=O)O, the Kd (protein: Aminopeptidase N, PDB entry 4fys) is given as 15 µM (active).
For H-TLVSMPPLPGLDLAGS-OH, the Kd (protein: Ankyrin Repeat Domains of Human DNA-binding protein RFXANK, PDB entry 3v30) is given as 184 µM (active).
For H-HPVGQADYFEY-OH, the Kd (protein: LA class I histocompatibility antigen, B-35 alpha chain HLA-B 35:011, PDB entry 4pra) is listed as 2.2 µM (active), the Kd (protein: MHC class I antigen HLA-B 35:08, PDB entry 4pre) is listed as 181 µM (active) and the Kd (protein: MHC class I antigen-Beta-2-microglobulin, PDB entry 4prp) is listed as 2.2 µM (active).
In the case of COc1cc(NC(=O)C[C@@]2(C)C[C@H](c3cccc(Cl)c3)[C@@H](c3ccc(Cl)c(F)c3)N([C@H](CS(=O)(=O)C(C)(C)C)C3CC3)C2=O)ccc1C(=O)O, the Kd (protein: E3 ubiquitin-protein ligase Mdm2, PDB entry 4wt2) is given as 3.8e-05 µM (active).
For CSCC[C@H](NC(=O)[C@H](CC(C)C)NC(=O)[C@H](CCCNC(N)N)NC(=O)[C@@H](N)CC(N)=O)C(=O)N[C@@H](CC(C)C)C(=O)N[C@H](C(=O)NCC(=O)O)[C@@H](C)O (H-N[Orn(CH(NH2)2)]LMLTG-OH), the Kd (protein: Chaperone protein DnaK, PDB entry 4ezx) is given as 1.6 µM (active).
For CC(C)C[C@H](NC(=O)[C@H](CC(C)C)NC(=O)[C@H](CCCNC(N)N)NC(=O)[C@@H](N)CC(N)=O)C(=O)N[C@@H](CC(C)C)C(=O)N[C@H](C(=O)NCC(=O)O)[C@@H](C)O, the Kd (protein: Chaperone protein DnaK, PDB entry 4ezw) is listed as 1 µM (active).
In the case of COc1cc(OC)c2c(=O)[nH]c(-c3cc(C)c(O)c(C)c3)nc2c1, the Kd (protein: Bromodomain-containing protein 2, PDB entry 4mr5) is listed as 0.251 µM (active) and the Kd (protein: Bromodomain-containing protein 4, PDB entry 4mr3) is listed as 1.14 µM (active).
For COc1ccc(Nc2nc3cc(C(=O)O)ccc3n2Cc2ccccc2C(F)(F)F)cc1F, the Kd (protein: KINESIN-LIKE PROTEIN KIF11, PDB entry 3zcw) is listed as 0.65 µM (active).
For C[C@@H](O)[C@H](N)C(=O)N[C@@H](CC(N)=O)C(=O)N[C@@H](CCC(=O)O)C(=O)N[C@@H](Cc1ccc(O[P+](O)(O)O)cc1)C(=O)N[C@H](C(=O)N[C@@H](CCC(=O)O)C(=O)NCC(=O)N1CCC[C@H]1C(=O)N[C@H](C(=O)O)[C@@H](C)O)[C@@H](C)O (H-TNE[X1]TEGPT-OH), the Kd (protein: E3 ubiquitin-protein ligase CBL, PDB entry 3bum) is given as 0.32 µM (active).
In the case of CC(C)C[C@H](NC(=O)[C@H](CC(N)=O)NC(=O)[C@@H](N)CCCNC(N)N)C(=O)N[C@@H](Cc1ccccc1)C(=O)NCC(=O)N1CCC[C@H]1C(=O)O (H-[Orn(CH(NH2)2)]NLFGP-OH), the Kd (protein: phospho-CDK2/cyclin A, PDB entry 1h27) is listed as 2.5 µM (active).
For C[C@@H](O)[C@H](NC(=O)[C@H](CC(N)=O)NC(=O)[C@@H](N)CCCNC(N)N)C(=O)N[C@@H](CC(N)=O)C(=O)N[C@@H](CCC(=O)O)C(=O)N[C@@H](Cc1ccc(O[P+](O)(O)O)cc1)C(=O)N[C@H](C(=O)N[C@@H](CCC(=O)O)C(=O)NCC(=O)N1CCC[C@H]1C(=O)O)[C@@H](C)O[P+](O)(O)O (H-[Orn(CH(NH2)2)]NTNE[X1][Thr(P(OH)3+)]EGP-OH), the Kd (protein: E3 ubiquitin-protein ligase CBL c-Cbl TKB domain, PDB entry 3ob1) is listed as 3.83 µM (active).
In the case of CC(C)C[C@H](NC(=O)[C@@H](N)CC(=O)O)C(=O)N[C@@H](Cc1ccc(O)cc1)C(=O)NCC(=O)O (H-DLYG-OH), the Kd (protein: E3 ubiquitin-protein ligase RNF31 HOIP PUB Domain, PDB entry 4p0a) is listed as 30.3 µM (active).
For CC(C)C[C@H](NC(=O)[C@H](CS)NC(=O)[C@H](CCC(=O)O)NC(=O)[C@H](Cc1ccc(O)cc1)NC(=O)CNC(=O)[C@H](Cc1ccc(O)cc1)NC(=O)C(CCC(=O)O)NC(=O)[C@H](CCC(=O)O)NC(=O)[C@@H](N)CC(=O)O)C(=O)N[C@@H](CC(=O)O)C(=O)O (some centres undefined) (H-DE[ξE]YGYECLD-OH), the Kd (protein: AP-2 complex subunit mu-1, PDB entry 2pr9) is listed as 0.0422 µM (active).
In the case of O[C@@H]1[C@H](O)[C@@H](CO[P+](O)(O)O)O[C@H]1n1cnc2c(NCc3ccco3)ncnc21, the Kd (protein: 2'-deoxynucleoside 5'-phosphate N-hydrolase 1, DNPH1 (RCL), PDB entry 4kxn) is listed as 0.8 µM (active).
For CCc1cn([C@@H]2O[C@H](CO)[C@@H](O)[C@H]2O)c2ncnc(N)c12, the Kd (protein: Adenosine kinase ADK, PDB entry 4pvv) is given as 0.33 µM (active).
For CC(C)=CCNc1ncnc2c1ncn2[C@@H]1O[C@H](CO[P+](O)(O)O)[C@@H](O)[C@H]1O, the Kd (protein: 2'-deoxynucleoside 5'-phosphate N-hydrolase 1, DNPH1 (RCL), PDB entry 4kxm) is given as 2.6 µM (active).
In the case of CNc1ncnc2c1ncn2[C@@H]1O[C@H](CO)[C@@H](O)[C@H]1O, the Kd (protein: YTH domain-containing family protein 2 YTH-YTHDF2, PDB entry 4rdn) is given as 1.2 µM (active).
For O[C@@H]1[C@H](O)[C@@H](CO[P+](O)(O)O)O[C@H]1n1cnc2c(NC3CCCC3)ncnc21, the Kd (protein: 2'-deoxynucleoside 5'-phosphate N-hydrolase 1, DNPH1 (RCL), PDB entry 4kxl) is given as 0.6 µM (active).
In the case of CN(C)[C@@H](Cc1cnc[nH]1)C(=O)O, the Kd (protein: Histidine-specific methyltransferase EgtD, PDB entry 4pin) is listed as 4 µM (active) and the Kd (protein: Histidine-specific methyltransferase EgtD, PDB entry 4pio) is listed as 2 µM (active).
For C=C1C/C=C/[C@H](OC)[C@H](OC(N)=O)C(=C)C[C@@H](C)[C@@H](O)[C@@H](OC)C[C@H](C)CC2=C(OC)C(=O)C(C)=C(NC1=O)C2=O, the Kd (protein: ATP-DEPENDENT MOLECULAR CHAPERONE HSP82, PDB entry 4as9) is given as 16.3 µM (active).
For OCc1cn([C@H]2O[C@H](CO)[C@@H](O)[C@H](O)[C@@H]2O)nn1, the Kd (protein: Concanavalin-A ConA, PDB entry 4pf5) is given as 3.3 µM (active).
In the case of CCC(=O)O[C@H](CCOCc1ccccc1)[C@@H](C)[C@H](O)[C@@H](C)CCC(=O)[C@H](C)[C@H](OC(C)=O)[C@H](C)/C=C/N(C)C=O, the Kd (protein: Actin, alpha skeletal muscle, PDB entry 4k42) is given as 0.285 µM (active).
In the case of NC1N=C2NN=C(CC(=O)O)C(=O)C2C(=O)N1 (centres undefined), the Kd (protein: Dihydropteroate Synthase, PDB entry 4dai) is given as 0.11 µM (active).
In the case of O=C1NC(=O)[C@H](Cc2ccccc2)N1, the Kd (protein: Mhp1, PDB entry 2JLO) is given as 54 µM (active).
In the case of O=C1N=C(Cc2cccc(Br)c2)C(=O)N1, the Kd (protein: nucleobase-cation-symport-1 family hydantoin transporter Mhp1, PDB entry 4d1c) is given as 2 µM (active).
For CCCCCCCCC(=O)c1cc(O)c(O)c(O)c1, the Kd (protein: Nuclear receptor subfamily 4 group A member 1, PDB entry 4jgv) is given as 0.27 µM (active).
In the case of C[C@]12CC(=O)[C@H]3[C@@H](CCC4=CC(=O)CC[C@@]43C)[C@@H]1CC[C@@H]2C(=O)CO, the Kd (protein: Phospholipase A2 VRV-PL-VIIIa, PDB entry 4qf7) is listed as 0.0025 µM (active).
For H-GALGGAKQAGAV-OH, the Kd (protein: Clumping factor A (ClfA), PDB entry 2vr3) is listed as 10.5 µM (active).
